# Results filed as inconclusive are left out. The source made the active and inactive calls. Rule for the calls, unless noted: active = hit-call score of the fitted dose curve at least 0.9, where 1 is the maximum; inconclusive = response in the unintended direction; inactive = score below 0.9.
# Assays:
# [1] = read-out: Tumor necrosis factor receptor 1 (TNFRSF1A), TNFRSF1A (gene 7132); test: LTEA_HepaRG_TNFRSF1A: Life Technologies and Expression Analysis (LTEA) Assay for Tumor necrosis factor receptor 1 (TNFRSF1A) using HepaRG (AID 2283535; active = hit-call score of the fitted dose curve at least 0.9, where 1 is the maximum; inactive = score below 0.9); details: mRNA level, 48 h; actives raise or lower the signal
# Summary of the method: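 Differentiated HepaRG cells in serum-free induction medium, exposed 48 h in duplicate to 8 half-log concentrations up to 100 uM in 0.5% DMSO. TNFRSF1A mRNA by Fluidigm TaqMan qRT-PCR, normalized to ACTB, GAPDH, POLR2A; bidirectional fit.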
# [2] = read-out: Thyroid Hormone Responsive (THRSP), THRSP (gene 7069); test: LTEA_HepaRG_THRSP: Life Technologies and Expression Analysis (LTEA) Assay for Thyroid Hormone Responsive (THRSP) using HepaRG (AID 2283536; active = hit-call score of the fitted dose curve at least 0.9, where 1 is the maximum; inactive = score below 0.9); details: mRNA level, 48 h; actives raise or lower the signal
# Summary of the method: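 THRSP transcript quantified by Fluidigm qRT-PCR against three housekeeping genes after 48 h chemical exposure of HepaRG cells in serum-free induction medium; eight-point half-log series, top 100 uM, 0.5% DMSO vehicle, duplicate wells.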
# [3] = read-out: UDP glucuronosyltransferase (UGT1A1), UGT1A1 (gene 54658); test: LTEA_HepaRG_UGT1A1: Life Technologies and Expression Analysis (LTEA) Assay for UDP glucuronosyltransferase (UGT1A1) using HepaRG (AID 2283538; active = hit-call score of the fitted dose curve at least 0.9, where 1 is the maximum; inactive = score below 0.9); details: mRNA level, 48 h; actives raise or lower the signal
# Summary of the method: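 Cells are plated, cultured 48 h, switched to serum-free induction medium, then dosed 48 h at eight concentrations (max 100 uM, 0.5% DMSO). RNA is isolated and UGT1A1 expression measured by qRT-PCR; changes versus DMSO are fitted in both directions.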
# [4] = read-out: UDP glucuronosyltransferase (UGT1A6), UGT1A6 (gene 54578); test: LTEA_HepaRG_UGT1A6: Life Technologies and Expression Analysis (LTEA) Assay for UDP glucuronosyltransferase (UGT1A6) using HepaRG (AID 2283539; active = hit-call score of the fitted dose curve at least 0.9, where 1 is the maximum; inactive = score below 0.9); details: mRNA level, 48 h; actives raise or lower the signal
# Summary of the method: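 Differentiated HepaRG cells, ~100,000/well, were exposed for 48 h in serum-free induction medium with 0.5% DMSO to 8-point half-log series topping at 100 uM, in duplicate. mRNA measured by Fluidigm TaqMan qRT-PCR, normalized to ACTB, GAPDH and POLR2A.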
# [5] = read-out: X-box binding protein 1 (XBP1), XBP1 (gene 7494); test: LTEA_HepaRG_XBP1: Life Technologies and Expression Analysis (LTEA) Assay for X-box binding protein 1 (XBP1) using HepaRG (AID 2283540; active = hit-call score of the fitted dose curve at least 0.9, where 1 is the maximum; inactive = score below 0.9); details: mRNA level, 48 h; actives raise or lower the signal
# Summary of the method: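 Differentiated human HepaRG cells in serum-free induction medium exposed 48 h in duplicate to eight half-log concentrations up to 100 uM in 0.5% DMSO. XBP1 mRNA measured by Fluidigm TaqMan qRT-PCR, normalized to ACTB, GAPDH, POLR2A; bidirectional fitting against DMSO.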
# [6] = LTEA_HepaRG_LDH_cytotoxicity: Cytotoxicity Assessment in the Life Technologies and Expression Analysis (LTEA) Assay (AID 2283563);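 for AC50: LDH activity released into spent culture medium as a marker of cell death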
# Summary of the method: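 Differentiated HepaRG cells in serum-free induction medium, exposed 48 h in duplicate to 8 half-log concentrations up to 100 uM in 0.5% DMSO. Cytotoxicity from LDH measured in spent medium, fit relative to DMSO.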
# [7] = molecular target: Cellular tumor antigen p53 (Homo sapiens) (UniProt P04637); test: TOX21_p53_BLA_p2_ratio: Tox21 HCT-116 p53 Agonism Beta-lactamase Assay, Ratio, Phase 2 (AID 2283592)
# Summary of the method: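 First, HCT116 reporter cells settle for 5 h at 37C. Next, DMSO compound solutions are pinned in (217-fold dilution) and left 16 h. Finally, CCF4-AM substrate is loaded 2 h at room temperature and the 460/530 nm ratio read.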
# [8] = molecular target: Cellular tumor antigen p53 (Homo sapiens) (UniProt P04637); test: TOX21_p53_BLA_p3_ratio: Tox21 HCT-116 p53 Agonism Beta-lactamase Assay, Ratio, Phase 3 (AID 2283596)
# Summary of the method: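 Cells were seeded at 4000/well, rested 5 h at 37C, then dosed with DMSO compound solutions (217-fold dilution) for 16 h. CCF4-AM substrate was loaded for 2 h at room temperature, and the 460/530 nm emission ratio was fitted for gain of signal versus DMSO.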
# [9] = ATG_XTT_Cytotoxicity: Cytotoxicity Assessment in the Attagene TRANS-FACTORIAL HepG2 Assay (AID 2283584)
# Summary of the method: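 HepG2 cells transiently transfected with GAL4-UAS multiple reporter units, dosed 24 h; cytotoxicity read by XTT as loss of signal versus DMSO baseline.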
# [10] = TOX21_p53_BLA_p2_viability: Viability Assessment in the Tox21 HCT-116 p53 Agonism Beta-lactamase Assay, Phase 2 (AID 2283591);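 note: compound exposure lasted 16 h at 37 °C; actives lower the ATP signal meaning cytotoxicity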
# Summary of the method: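 Cytotoxicity readout: CellTiter-Glo ATP luminescence, 30 min at room temperature, after the beta-lactamase read. Cells were HCT116 exposed 16 h at 37C to compounds pin-transferred at 217-fold dilution from DMSO stocks.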
# Chain of Cellular tumor antigen p53 (Homo sapiens) (P04637 whole entry, looked up): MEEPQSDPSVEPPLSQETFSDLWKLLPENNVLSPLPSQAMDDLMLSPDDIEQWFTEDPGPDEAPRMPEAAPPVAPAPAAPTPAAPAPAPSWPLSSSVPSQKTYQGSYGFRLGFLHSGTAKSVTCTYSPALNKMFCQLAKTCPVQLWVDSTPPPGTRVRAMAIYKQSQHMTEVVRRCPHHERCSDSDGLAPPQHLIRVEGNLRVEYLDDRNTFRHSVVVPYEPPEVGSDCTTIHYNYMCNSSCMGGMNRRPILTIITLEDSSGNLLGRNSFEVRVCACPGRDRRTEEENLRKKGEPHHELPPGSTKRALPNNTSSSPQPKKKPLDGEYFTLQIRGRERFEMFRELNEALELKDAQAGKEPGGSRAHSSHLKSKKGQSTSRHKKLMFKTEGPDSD
compound,measurement,setting,value
c1ccc(C(O[C@@H]2CCCN(CCc3ccc4c(c3)OCO4)C2)c2ccccc2)cc1,AC50,[1],85.9 µM (active)
same,outcome,[2],inactive
same,AC50,[3],79.1 µM (active)
same,AC50,[4],83 µM (active)
same,outcome,[5],inactive
same,AC50,[6],74.7 µM (active)
same,AC50,[7],70.1 µM (active)
same,outcome,[8],inactive
CCCCCOC(C)=O,outcome,[1],inactive
same,outcome,[2],inactive
same,outcome,[3],inactive
same,outcome,[4],inactive
same,outcome,[5],inactive
same,outcome,[9],inactive
CC1(C)C(=O)N(Cl)C(=O)N1Cl,outcome,[1],inactive
same,outcome,[2],inactive
same,outcome,[3],inactive
same,outcome,[4],inactive
same,outcome,[5],inactive
same,outcome,[6],inactive
same,outcome,[9],inactive
same,outcome,[10],inactive
same,outcome,[7],inactive
OC(Cn1cncn1)(Cn1cncn1)c1ccc(F)cc1F,outcome,[1],inactive
same,outcome,[2],inactive
same,outcome,[3],inactive
same,outcome,[4],inactive
same,outcome,[5],inactive
same,outcome,[6],inactive
same,outcome,[9],inactive
same,outcome,[10],inactive
same,outcome,[7],inactive
same,outcome,[8],inactive
CCCCN1C(=O)[C@@H]([C@H](O)C2CCCCC2)NC(=O)C12CCN(Cc1ccc(Oc3ccc(C(=O)O)cc3)cc1)CC2,AC50,[1],6.08 µM (active)
same,AC50,[2],1.27 µM (active)
same,AC50,[3],2.79 µM (active)
same,AC50,[4],10 µM (active)
same,AC50,[5],3.25 µM (active)
same,AC50,[6],37.5 µM (active)
same,outcome,[10],inactive
same,AC50,[7],38.1 µM (active)
same,AC50,[8],48.8 µM (active)
O=C(O)CO,outcome,[9],inactive
Cc1cccc(O)c1C,outcome,[9],inactive
same,outcome,[10],inactive
same,outcome,[8],inactive
O=C1CN(N=Cc2ccc([N+](=O)[O-])o2)C(=O)N1,outcome,[1],inactive
same,AC50,[2],9.92 µM (active)
same,outcome,[3],inactive
same,outcome,[4],inactive
same,outcome,[5],inactive
same,outcome,[6],inactive
same,outcome,[9],inactive
same,outcome,[10],inactive
same,outcome,[7],inactive
same,outcome,[8],inactive
NNC(=O)c1ccncc1,outcome,[1],inactive
same,outcome,[2],inactive
same,outcome,[3],inactive
same,outcome,[4],inactive
same,outcome,[5],inactive
same,outcome,[6],inactive
same,outcome,[9],inactive
same,outcome,[10],inactive
same,outcome,[7],inactive
O=C(N[C@H](CO)[C@H](O)c1ccc([N+](=O)[O-])cc1)C(Cl)Cl,outcome,[9],inactive
same,outcome,[10],inactive
same,outcome,[7],inactive
same,outcome,[8],inactive
CCCCCCCCCCCCCCO,outcome,[1],inactive
same,outcome,[2],inactive
same,outcome,[3],inactive
same,outcome,[4],inactive
same,outcome,[5],inactive
same,outcome,[6],inactive
same,outcome,[9],inactive
same,outcome,[10],inactive
same,outcome,[7],inactive
same,outcome,[8],inactive
CCCCCCCC/C=C\CCCCCCCC(=O)OC[C@@H](O)[C@H]1OC[C@H](O)[C@H]1O,outcome,[1],inactive
same,outcome,[2],inactive
same,outcome,[3],inactive
same,outcome,[4],inactive
same,outcome,[5],inactive
same,outcome,[6],inactive
same,outcome,[9],inactive
same,outcome,[10],inactive
same,outcome,[7],inactive
same,outcome,[8],inactive
CCn1nc(C)c2c1C(=O)NCC(c1ccc(O)cc1)=N2,outcome,[1],inactive
same,outcome,[2],inactive
same,AC50,[3],34.1 µM (active)
same,outcome,[4],inactive
same,outcome,[5],inactive
same,outcome,[6],inactive
same,outcome,[10],inactive
same,outcome,[7],inactive
same,outcome,[8],inactive
Cn1c(=O)c2[nH]cnc2n(C)c1=O,AC50,[1],0.276 µM (active)
same,outcome,[2],inactive
same,outcome,[3],inactive
same,outcome,[4],inactive
same,outcome,[5],inactive
same,outcome,[6],inactive
same,outcome,[9],inactive
same,outcome,[7],inactive
same,outcome,[8],inactive
O=C(O)c1cccc(C[C@@H]2COc3ccc(OCc4nc5cc(F)ccc5s4)cc3[C@@H]2O)c1,outcome,[1],inactive
same,AC50,[2],80.5 µM (active)
same,outcome,[3],inactive
same,outcome,[4],inactive
same,outcome,[5],inactive
same,AC50,[6],75.6 µM (active)
same,outcome,[10],inactive
same,outcome,[7],inactive
same,outcome,[8],inactive
CC(=O)c1ccccc1,outcome,[1],inactive
same,outcome,[2],inactive
same,outcome,[3],inactive
same,outcome,[4],inactive
same,outcome,[5],inactive
same,outcome,[6],inactive
same,outcome,[10],inactive
same,outcome,[7],inactive
same,outcome,[8],inactive
CCc1cccc(CC)c1N,outcome,[1],inactive
same,outcome,[2],inactive
same,outcome,[3],inactive
same,outcome,[4],inactive
same,outcome,[5],inactive
same,outcome,[6],inactive
same,outcome,[9],inactive
same,outcome,[7],inactive
same,outcome,[8],inactive
